In the library only some 19% were active in any assay of this set; here they are far more common.
HT1080-NT tox: qHTS for induction of synthetic lethality in tumor cells producing 2HG: qHTS for the HT-1080-NT fibrosarcoma cell line; HT-1080-NT fibrosarcoma viability, CellTiter-Glo ATP luminescence, 48 h; Potency, µM (titrated, usually from 46.1 µM), for inactives: top-dose activity, negative = less viability, actives largely listed as cytotoxic; actives 1.6% (n = 360,000);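 also: NT is the 2HG producing partner of a matched IDH1 knockdown line; potency is read from the fitted curve at half-maximal effect; 0% = DMSO-treated cells and -100% = media-only wells without cells; nearly all actives have a fitted effect of over 55% in size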
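Toxicity toward the 2HG-producing NT line was scored as %Activity, normalised to DMSO and no-cell wells, from CellTiter-Glo luminescence after 48 hours' treatment.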
TDP1 cell noCPT: qHTS for Inhibitors of human tyrosyl-DNA phosphodiesterase 1 (TDP1): qHTS in cells in absence of CPT; DT40 Tdp1-/- hTDP1 cells, no CPT, ATP luminescence, 48 h; AID 686978, 2013; Potency, µM (titrated, usually from 46.2 µM), without a hit: at the top dose activity change, negative = growth inhibition, most hits filed as inhibitors; actives 15% (n = 420,000); also: potency is read from the fitted curve at half-maximal effect; nearly all actives have a fitted effect of over 55% in size
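Luminescent ATP content (CellTiter-Glo) served as the growth readout. Knockout chicken DT40 cells expressing human TDP1 were exposed to compounds without camptothecin for a minimum 48 hr at 37 °C.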
HT1080 IDH1KD tx: qHTS for induction of synthetic lethality in tumor cells producing 2HG: qHTS for the HT-1080-IDH1KD cell line; actives 2% (n = 360,000); Potency, µM (series often up to 46.1 µM), inactives show at the top dose activity, negative = toxicity, usual class: cytotoxic; HT-1080 IDH1 knockdown viability, ATP luminescence, 48 h;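 also: potency is read from the fitted curve at half-maximal effect; 0% = DMSO wells and -100% = cell-free medium wells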
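Assay cells: HT-1080 with IDH1 knockdown, 750 per well, RPMI/5% FBS. Exposure: 48 h at 37 °C following 2 h pre-incubation. Read: CellTiter-Glo luminescence; fitted concentration-response, curve class assigned.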
IL1B secr inh: qHTS for Inhibitors of Inflammasome Signaling: IL-1-beta AlphaLISA Primary Screen; actives 4.7% (n = 360,000); THP-1 LPS/ATP IL-1B secretion, AlphaLISA, 16 h; stronger effect = lower value; activity change, % at 57.5 µM; AID 743279, 2014; in the data active = activity change below about -50%; inconclusive = mostly about -30% to -49%
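Secreted IL-1B measured by AlphaLISA bead assay after 16 h compound exposure of THP-1 cells; compounds (final up to 57.5 uM) added 1 h before LPS (250 ng/mL) and ATP (1.25 mM) stimulation; lower signal means less secretion.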
ELG1 DNA repair: qHTS screen for small molecules that inhibit ELG1-dependent DNA repair in human embryonic kidney (HEK293T) cells expressing luciferase-tagged ELG1. HEK293T ELG1-luciferase reporter, luminescence, 16 h; DNA damage induced by 5-fluorouridine. Potency, µM (titrated, usually from 46.1 µM), without a hit: at the highest dose activity change, negative = inhibition, actives largely listed as inhibitors. actives 2.3% (n = 330,000). AID 504467, 2011; also: potency is read from the fitted curve at half-maximal effect; nearly all actives have a fitted effect of over 55% in size
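HEK293T cells expressing luciferase-tagged ELG1 (2,000/well) received 5-Fluorouridine plus compound or DMSO for 16 hr at 37 °C. Luciferase was read by ONE-Glo luminescence after 30 min at room temperature.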
DT40 TDP1 CPT: qHTS for Inhibitors of human tyrosyl-DNA phosphodiesterase 1 (TDP1): qHTS in cells in presence of CPT | actives 12% (n = 420,000) | chicken DT40 Tdp1-/-;hTDP1 cells + 20 nM CPT, ATP luminescence, 48 h | Potency, µM (top dose mostly 46.2 µM), inactives show at the highest dose activity change, negative = growth inhibition, hits mostly inhibitors | AID 686979, 2013; also: potency is read from the fitted curve at half-maximal effect; nearly all actives have a fitted effect of over 55% in size
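Chicken DT40 Tdp1-/- cells complemented with human TDP1, 400 cells/well, exposed to compounds plus 20 nM camptothecin for at least 48 h at 37 C; viability read as ATP content by CellTiter-Glo luminescence.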
An asterisk follows results filed as active; ? = inconclusive; · = no result shown; ! = a repeat was not active; [ ] = dose if it differs, or a comment. Unless noted, calls follow the shape of the dose curve; as a rule, active = well fitted curve in the direction sought with a large enough effect; inconclusive = small, poorly fitted or top-dose-only effect, or another doubt; inactive = no such curve, though single readings can be large; an effect the other way counts as inactive or inconclusive. Unless noted, % is scaled to controls: 0 for no effect and ±100 for the full control effect.

SMILES	HT1080-NT tox	TDP1 cell noCPT	HT1080 IDH1KD tx	IL1B secr inh	ELG1 DNA repair	DT40 TDP1 CPT
COc1ccccc1-c1cc2nc(NCCc3ccc(S(N)(=O)=O)cc3)ccn2n1	-3%	21µM*	-2%	-68*	·	?
CCN(CC)c1ccc(NC(=O)c2sc3ccccc3c2Cl)cc1	·	21µM*	·	·	·	21µM*
CCOC(=O)c1c(NC(=O)c2cc3ccccc3c(=O)o2)sc2c1CCC(C(C)(C)C)C2 (stereo not given)	·	7%	·	·	·	9%
COc1ccc(-c2cn(CCC(=O)NCc3ccc(C)cc3)c(CCN)n2)cc1	-2%	-20%	-1%	-17	0%	?
CCn1c(SC(C)C(=O)NCC2CCCO2)nc2scc(-c3ccccc3)c2c1=O (stereo not given)	-2%	?	1%	-3	?	18µM*
O=C(N/N=C/c1ccc(-c2ccc([N+](=O)[O-])cc2)o1)C(O)c1ccccc1 (stereo not given)	-1%	?	-1%	-249*	?	?
CC(=O)COc1ccc2c3c(c(=O)oc2c1C)CCCCC3	1%	?	8%	-12	?	15µM*
O=C(Nc1cccc(Oc2ccccc2)c1)c1ccc(-n2cncn2)c2ccoc12	-8%	?	?	34	·	18µM*
COC(=O)C[C@H]1C=C[C@@H](NC(=O)NC2CCCCC2)[C@@H](CO)O1	19%	-2%	6%	11	·	5%
CCOC(=O)CSC1=C(C#N)C(c2ccc3c(c2)OCO3)CC(=O)N1 (stereo not given)	16µM*	21µM*	9.2µM*	-8	·	?
CC(C)=CCN1CCC(n2nccc2NC(=O)c2ccccc2Cl)CC1	-1%	21µM*	-6%	?	18%	-26%
CCC(=O)N1CCCc2cc(S(=O)(=O)N3CCC(C(=O)NCc4ccc(F)cc4)CC3)ccc21	·	-29%	·	·	·	?
Cn1nc([N+](=O)[O-])nc1S(C)(=O)=O	16µM*	4.6µM*	16µM*	-101*	?	4.6µM*
Cn1c(O)c(C=NCCCCCC(=O)O)c(=O)n(C)c1=O	4%	14%	-1%	-12	·	-18%
Brc1ccc(/C=N/Nc2nncc(-c3ccccc3)n2)o1	·	·	·	·	9%	·
COc1ccc(-n2nc([N+](=O)[O-])c(=NCCc3ccc(C)cc3)n2O)cc1	5%	?	-2%	-27	?	?
COc1ccc(NC(=O)Cn2nnc(-c3ccccc3NS(=O)(=O)c3ccccc3)n2)cc1	-19%	18µM*	?	7	-6%	23µM*
CN/N=C(\Cc1nc2ccccc2[nH]1)c1ccc([N+](=O)[O-])cc1	-8%	?	-13%	?	7%	?
CCN1CCN(S(=O)(=O)c2ccc(Cl)c(C(=O)N(CCc3ccccc3)Cc3ccccc3)c2)CC1	?	23µM*	?	-13	·	23µM*
O=C(NCc1ccccc1Cl)c1ccc(CS(=O)(=O)c2ccc(Br)cc2)o1	·	13µM*	·	·	·	23µM*
Cc1ccccc1N1C(N)=NC(N)=NC1(C)C	9%	?	13%	-17	9%	-2%
O=C(COC(=O)C12CC3CC(CC(C3)C1)C2)NCC1CCCO1 (stereo not given)	·	-28%	·	·	·	-6%
O=C(CNC(=S)NC(=O)c1ccc(Cl)cc1)c1ccccc1	-1%	?	0%	34	?	-6%
Cc1cc(F)ccc1C(O)c1ncc(-c2ccccc2Cl)[nH]1 (stereo not given)	-19%	-18%	?	-21	·	?
O=C(NN=C1CCCC1)c1ccc(Cl)cc1	-5%	-18%	0%	-6	-22%	14%
SMILES	HT1080-NT tox	TDP1 cell noCPT	HT1080 IDH1KD tx	IL1B secr inh	ELG1 DNA repair	DT40 TDP1 CPT
COCCCNC(=O)C[C@H]1C[C@H](C(=O)N2CCCCC2)[C@@]2(CCc3ccccc3)c3[nH]c4cc(CCC(=O)N(C)C)ccc4c3CCN2C1=O	3%	-26%	9%	-14	13%	-20%
CSc1nnc(CNC(=O)c2cccc3ccccc23)n1-c1ccccc1C	·	1%	·	·	·	20%
CC(=NNC(=S)N1CC2CCC(CC2)C1)c1ccncn1	16µM*	0.029µM*	?	0	·	0.037µM*
COc1cc(NC(=O)c2noc(C)c2[N+](=O)[O-])c(OC)cc1Cl	1%	6.5µM*	3%	-7	9%	15µM*
O=C(C[n+]1cc(-c2ccccc2)n2c1CCC2)c1cccs1	-1%	4%	-17%	18	?	2%
CC1(C)Cc2c(sc3[nH]c(=O)n(CC(=O)NCC4CCCO4)c(=O)c23)CO1 (stereo not given)	0%	21%	10%	16	12%	8%
O/N=C1\CC/C(=N\O)c2nn(-c3ccc(Cl)cc3Cl)nc21	-23%	?	-18%	-51*	-5%	26µM*
CCOc1ccc(Cl)cc1C1CC(=O)Nc2cc(OC)c(OC)c(OC)c21 (stereo not given)	·	7%	·	·	·	1%
Cc1nn(C)c2c1c(C(F)(F)F)cc(=O)n2CC(=O)N1CCCCC1	·	-26%	·	·	·	?
CCOc1ccc(NC(=O)CN(c2ccccc2OCC)S(=O)(=O)c2ccccc2)cc1	·	18µM*	·	·	·	?
CCOC(=O)N1CCN(C(=O)C[C@@H]2C[C@@]3(C(=O)OCC)CCC=C3N(Cc3cccc4ccccc34)C2=O)CC1	0%	16µM*	-14%	10	·	?
COc1ccccc1NC(=O)c1sc2nc(C)c(C(=O)Nc3ccc(C)cc3C)c(-c3ccc(Br)cc3)c2c1N	·	-20%	·	·	·	1%
COc1ccc(CCN=Cc2c(C)[nH]n(-c3ccc([N+](=O)[O-])cc3)c2=O)cc1OC	0%	3%	15%	20	3%	-8%

High-throughput results deposited in PubChem BioAssay by National Center for Advancing Translational Sciences (NCATS).
